Experimental data from PMC4336329 (PLoS ONE, 2015).
About 14,000 (4.5%) of roughly 310,000 compounds showed an effect of 50% or more. Effects have a minus sign here. What follows is part of a selection rich in strong results, with near analogues and random picks from the rest.

These molecules were tested against human ether-à-go-go-related gene (hERG) potassium channel (human, UniProt Q12809) (assay: primary screen, population patch clamp on CHO cells stably expressing hERG; higher = less effect of the substance).
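Also: peak tail current of the secondary pulse compared with the same well before compound.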

Sequence of human ether-à-go-go-related gene (hERG) potassium channel (Q12809 whole entry, looked up): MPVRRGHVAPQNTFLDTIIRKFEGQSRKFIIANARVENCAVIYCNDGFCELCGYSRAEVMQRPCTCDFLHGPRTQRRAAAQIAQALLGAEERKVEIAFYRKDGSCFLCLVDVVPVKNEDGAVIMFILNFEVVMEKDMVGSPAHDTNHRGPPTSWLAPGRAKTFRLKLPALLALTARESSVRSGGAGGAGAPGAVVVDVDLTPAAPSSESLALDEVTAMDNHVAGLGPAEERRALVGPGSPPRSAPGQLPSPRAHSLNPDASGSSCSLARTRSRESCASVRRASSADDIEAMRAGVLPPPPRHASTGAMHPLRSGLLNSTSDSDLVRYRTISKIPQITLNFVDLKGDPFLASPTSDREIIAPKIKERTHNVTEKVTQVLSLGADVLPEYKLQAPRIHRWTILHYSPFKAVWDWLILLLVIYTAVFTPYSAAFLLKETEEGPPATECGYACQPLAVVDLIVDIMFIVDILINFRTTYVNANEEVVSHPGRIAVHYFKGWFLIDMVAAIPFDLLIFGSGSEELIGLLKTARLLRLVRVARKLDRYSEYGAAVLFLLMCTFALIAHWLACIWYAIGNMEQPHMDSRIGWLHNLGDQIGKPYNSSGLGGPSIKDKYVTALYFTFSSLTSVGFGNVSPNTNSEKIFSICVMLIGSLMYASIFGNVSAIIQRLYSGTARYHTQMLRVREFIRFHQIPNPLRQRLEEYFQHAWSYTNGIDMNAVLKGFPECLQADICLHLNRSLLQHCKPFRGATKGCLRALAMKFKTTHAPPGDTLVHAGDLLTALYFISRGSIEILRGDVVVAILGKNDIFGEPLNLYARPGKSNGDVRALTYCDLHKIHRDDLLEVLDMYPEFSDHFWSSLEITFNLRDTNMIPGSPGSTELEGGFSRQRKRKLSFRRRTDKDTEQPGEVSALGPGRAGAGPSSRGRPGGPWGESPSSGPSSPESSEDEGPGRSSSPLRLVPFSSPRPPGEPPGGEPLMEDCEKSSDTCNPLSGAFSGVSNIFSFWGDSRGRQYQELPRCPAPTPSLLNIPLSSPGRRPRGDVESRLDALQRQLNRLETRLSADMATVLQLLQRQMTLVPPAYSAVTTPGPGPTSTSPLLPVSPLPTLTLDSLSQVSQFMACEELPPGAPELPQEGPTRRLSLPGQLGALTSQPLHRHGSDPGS

Structure (SMILES) | hERG current change (%, negative = inhibition) at 10uM [%]
COc1ccc(-c2cc(C(F)(F)F)nc(SCC(=O)NCCCN3CCOCC3)n2)cc1 | -14
CCOc1ccc(S(=O)(=O)N2CCCCC2)cc1NC(=O)c1c(CC)noc1C | 11.8
COCCNC(=O)c1c(NC(=O)c2ccco2)n(Cc2ccccc2)c2nc3ccccc3nc12 | -16.9
CCC1Oc2ccccc2N(CC(=O)NCCC2=CCCCC2)C1=O (stereo not drawn) | 3.64
CCOC(=O)Cn1cc(C(=O)c2ccccc2F)c2ccccc21 | -71
CC(O)CNc1nc2c(c(=O)n(C)c(=O)n2C)n1Cc1cccc(C(F)(F)F)c1 (stereo not drawn) | -12.9
O=[N+]([O-])c1ccccc1/C=N/NC1=NCCN1 | 7.6
CCOc1ccc2nc(COC(=O)c3ccco3)c(C(C)=O)[n+]([O-])c2c1 | 0.493
CCN(CC)S(=O)(=O)c1ccc2c(c1)nc(SCC(=O)NCC1CCCO1)n2CC (stereo not drawn) | 3.12
CCOc1cc(CNCCc2ccc(S(N)(=O)=O)cc2)ccc1OCc1ccc(Cl)cc1.Cl | -18.5
NC(=O)c1ccsc1NC(=O)C1CCN(S(=O)(=O)c2cccs2)CC1 | -52.4
Cc1ccc(Cn2c(SCc3cccnc3)nc3c2c(=O)n(C)c(=O)n3C)cc1 | -0.713
COc1ccc(NC(=O)CCc2nnc3ccc(NCc4ccco4)nn23)cc1 | 1.15
O=C(c1ccco1)N1CCN(C(c2ccccc2Cl)c2nnnn2Cc2cccs2)CC1 (stereo not drawn) | -56.2
Cc1ccc(OCC(=O)N2CCC(Cc3ccccc3)CC2)c([N+](=O)[O-])n1 | -67.7
Cc1ccc(/C=C/C(=O)Nc2cccc(S(=O)(=O)N3CCOCC3)c2)o1 | -19.9
CCOc1ccc(NS(=O)(=O)c2ccc(NC(=S)NC(=O)CC(C)C)cc2)cc1 | 8.92
CCc1ccc(OCC(=O)O/N=C(\N)Cc2ccc([N+](=O)[O-])cc2)cc1 | -53.9
O=C(c1ccc(Cl)nc1)N1CCN(C/C=C/c2ccccc2)CC1 | -44.1
COc1cccc(-c2nc(N3CCCC3)c3ccccc3n2)c1O | -5.65

Structure (SMILES) | hERG current change (%, negative = inhibition) at 10uM [%]
CCOC(=O)C1CCCN(c2nc3ccccc3nc2C(C#N)C(=O)OC(C)C)C1 (stereo not drawn) | 8.39
C[C@H](CCC(=O)NCC(=O)[O-])[C@H]1CC[C@H]2[C@@H]3[C@H](O)C[C@@H]4C[C@H](O)CC[C@]4(C)[C@H]3C[C@H](O)[C@]12C.O.[Na+] | -21.4
COc1cc(S(=O)(=O)NCc2ccc3c(c2)OCO3)ccc1Cl | -26.1
O=C(NCc1ccc(Cl)cc1)c1cccc(S(=O)(=O)N2CCCC2)c1 | -30.9
Clc1ccc(-n2cc(-c3ccc(Br)cc3)[n+]3c2CCCCC3)cc1.[Br-] | -49.4
CC(=O)c1cc(C#N)c(Oc2ccc(F)cc2)nc1C | 13.7
NC(=O)CC(NC(=O)c1ccccc1)c1ccc(N2CCN(c3ccccc3)CC2)c([N+](=O)[O-])c1 (stereo not drawn) | 1.33
O=C(OCCN=C1NS(=O)(=O)c2ccccc21)C1CC(=O)N(c2ccc(Cl)cc2)C1 (stereo not drawn) | -7.04
Cc1nc(SCCc2ccccc2)[nH]c(=O)c1C | 19.6
CCCN1CCC(=O)N([C@H](CSc2ccccc2)Cc2ccccc2)CC1 | -69.6
COc1ccc(-c2cc3nc(-c4ccccc4)cc(N4CCC(O)CC4)n3n2)cc1 | -7.45
O=C(c1ccco1)N1CCN(C(c2ccc(Cl)cc2)c2nnnn2CC2CCCO2)CC1 (stereo not drawn) | -22.1
COc1ccc(C2C(C(=O)c3sc(C)nc3C)=C(O)C(=O)N2CCN(C)C)cc1 (stereo not drawn) | -6.4
O=c1c2[nH]c3cccc(Cl)c3c2ncn1Cc1ccncc1 | -13.6
CCOC(=O)c1ccc(-c2c(-c3ccccc3OC)sc3cc4c(cc23)OCO4)cc1F | 12.5
OC(COc1ccccc1)CN(Cc1ccccc1)CC(O)COc1ccccc1 (stereo not drawn) | -9.08
Cc1ccc(NC(=O)CSc2nc3ccccc3c3nc(CCn4cncc4C)nn23)c(C)c1 | 2.77
CCCn1ncc(CN2CCC(n3nccc3NC(=O)c3ccccc3Cl)CC2)c1C | -75.8
CCOc1ccc(C(=O)N2CCCC2)cc1 | 5.24
CC(C)CC12CN3CCN(CC(C3)C1O)C2 (stereo not drawn) | -1.15

Structure (SMILES) | hERG current change (%, negative = inhibition) at 10uM [%]
O=S(=O)(NCc1ccco1)c1cccc(S(=O)(=O)N2CCCCC2)c1 | -32.2
C=CCN(c1ccccc1)S(=O)(=O)c1cccc(C(=O)NNC(=O)c2ccncc2)c1 | -7.43
COc1ccccc1N1CCN(C(=O)c2cccc(S(=O)(=O)N3CCCCCC3)c2)CC1 | -77
CN(CCOc1ccccc1)C(=O)C1CCC(=O)N(CCc2ccc(Cl)cc2)C1 (stereo not drawn) | -84.9
COc1ccc(S(=O)(=O)NCC(c2cccnc2)N2CCN(C)CC2)cc1OC (stereo not drawn) | 10.7
O=C(O)C1(c2ccccc2)CCN(S(=O)(=O)c2ccc(F)c(F)c2)CC1 | 2.44
Cc1cc(S(=O)(=O)NCC(c2ccc(F)cc2)N2CCN(C)CC2)ccc1F (stereo not drawn) | -68.4
FC(F)(F)c1cccc(-c2nnc(-c3ccccc3)c(N3CCOCC3)n2)c1 | -19.7
NC(=O)NOCc1ncc(C(F)(F)F)cc1Cl | 10.4
COc1ccc(NC(=O)c2ccccc2Cl)cc1NC(=O)CN1CCOCC1 | -5.99
CCOC(=O)c1c(NC(=O)C(C)N2CCN(S(=O)(=O)c3cccs3)CC2)sc2c1CCC(C)C2 (stereo not drawn) | 6.72
Cc1ccc(-n2cc(CN3CCCN(C=O)CC3)c(-c3ccc(F)cc3)n2)cc1 | -18.7
Cc1cccc(CN2CCN(Cc3nc4c(s3)CCCC4)CC2CCO)n1 (stereo not drawn) | -28.6
Cc1ccc(-n2ncc3c(NCCCN4CCOCC4)ncnc32)c(C)c1 | -10.3
COc1cc(C(c2c(C)n(C)n(-c3ccccc3)c2=O)c2c(C)n(C)n(-c3ccccc3)c2=O)cc(Br)c1O | 13.7
CC(Oc1ccccc1)C(=O)N1CCN(c2ccc(N3CCCCCC3)nn2)CC1 (stereo not drawn) | -52.7
O=S(=O)(NCc1cccnc1)c1cccc2cccnc12 | 6.44
CCCCN(C)CCNC(=O)c1cc2c(-c3cccc(OC)c3)nn(C)c2s1 | -49.5
O=C(NC(=S)NCCCN1CCOCC1)c1ccc(Br)cc1 | -42.9
CCCCNC(=O)CSc1nc2cc3c(cc2c(=O)n1Cc1ccco1)OCO3 | -10.8
